The text below walks through data of PubChem BioAssay (NCI).

This is part of a sample that, as a whole, favours compounds with a hit. Of some 79,000 tested, about 15% had one in any assay. Values without a mark were called inactive. Activity calls are given as the source filed them. Cut-off read from the data, not from the text of the source: active = growth inhibition above about 70%; inactive = the rest.

Test [1] in a line: NCI Yeast Anticancer Drug Screen. Data for the rad50 strain (AID 155).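 Note: 0% = growth of vehicle-only cultures of the same strain.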 Particulars: S. cerevisiae rad50 strain growth inhibition; at 50.0 µM; active compounds read high. The procedure, abridged:
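Vehicle-treated cultures provide the reference for the growth inhibition reported for compound-exposed, repair-deficient yeast.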

Test [2] is described as follows: NCI Yeast Anticancer Drug Screen. Data for the mec2-1 strain (AID 157). Particulars: S. cerevisiae mec2-1 strain, at 50.0 µM, active compounds read high. The procedure, abridged:
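Each compound was tested on mec2-1 yeast, a strain altered in DNA damage repair or cell cycle control. Growth inhibition is reported relative to vehicle.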

Test [3] can be described thus: NCI Yeast Anticancer Drug Screen. Data for the sgs1 mgt1 strain (AID 161).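 Note: 0% = growth of cultures given vehicle only.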 Particulars: S. cerevisiae sgs1 mgt1 strain, at 50.0 µM, active compounds read high. The procedure, abridged:
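Inhibition of yeast growth, normalised to vehicle-treated controls, is reported for a strain bearing genetic alterations in DNA damage repair.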

The nature of test [4]: NCI Yeast Anticancer Drug Screen. Data for the cln2 rad14 strain (AID 165).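 Note: 0% = growth equal to vehicle treated cultures.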 Conditions: S. cerevisiae cln2 rad14 strain, at 50.0 µM, active compounds read high. The procedure, abridged:
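Test compounds were added to cln2 rad14 yeast cultures; inhibition of growth was then determined by comparison with vehicle treatment.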

The nature of test [5]: NCI Yeast Anticancer Drug Screen. Data for the bub3 strain (AID 167). Conditions: S. cerevisiae bub3 mutant strain, at 50.0 µM, active compounds read high. The procedure, abridged: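 Mutant yeast screening strain plus compound; vehicle-treated cultures serve as the 0% inhibition reference.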
Test [6] can be described thus: NCI Yeast Anticancer Drug Screen. Data for the mlh1 rad18 strain (AID 175). Conditions: S. cerevisiae mlh1 rad18 strain growth inhibition; at 50.0 µM; active compounds read high. The procedure, abridged:
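Inhibition values reflect reduced growth of mutant yeast versus vehicle-treated controls following compound exposure; the mutations affect DNA damage repair.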

Turning to `C[C@]12CCC(=O)C=C1CC[C@@H]1[C@@H]2CC[C@]2(C)C(=O)[C@H](n3ccnc3)C[C@@H]12`, the growth inhibition was -1.35% in test [1]; 2.45% in test [2]; 0.9% in test [3]; 3.2% in test [4]; -1.2% in test [5]; 5.65% in test [6].
For `CCC[N+]12C(O)C(CC)C3CC1C1N(C)c4ccc(Br)cc4C14CC2C3C4O` (stereo unspecified), the growth inhibition in test [1] is 27.9%; in test [2], 8.3%; in test [3], 4.35%; in test [4], -12.3%; in test [5], 6.85%; in test [6], 20.9%.
For `CC1(C)C(=O)N(O)C(C)(C)N1N=O`, the growth inhibition in test [1] was 1.95%; in test [2], 13.4%; in test [3], 18.1%; in test [4] it was 28.4%; in test [5], 15.4%; in test [6], 19.6%.
As to `CCCCCCCC(=O)[O][Pb]([CH2]C)([CH2]C)[CH2]C`, the growth inhibition in test [1] was -7.8%; in test [2] it was -29.2%; in test [3], 1.95%; in test [4], -1.5%; in test [5], 0%; in test [6], -21.3%.
As to `O=C(O)/C=C/C(=O)O.[Ni]`, the growth inhibition was -13.8% in test [1]; -21.6% in test [2]; -28.1% in test [3]; -45.5% in test [4]; 0.35% in test [5]; 0.5% in test [6].
Turning to `COC(=O)CN(C)P(=O)(N1CC1)N1CC1`, the growth inhibition was 13.4% in test [1]; 7.15% in test [2]; -4.1% in test [3]; -10.2% in test [4]; -2.8% in test [5]; -10.1% in test [6].
On to `CN(C)P(=O)(N(C)C)N(C)C.[CH3][Sn]([CH3])([Cl])[Cl]`, for which the growth inhibition was 5.75% in test [1]; -1.2% in test [2]; 52.4% in test [3]; 49.9% in test [4]; 63.8% in test [5]; 82.2% (active) in test [6].
Take `CC1CN1P(=O)(N1CCCC1)N1CC1C` (stereo unspecified): the growth inhibition in test [1] is 5.25%; in test [2] it was 15.1%; in test [3], -20.3%; in test [4], 6.5%; in test [5] it was -1.5%; in test [6] it was 13.4%.
On to `C[C@H](O)CCC(=O)c1ccoc1`, for which the growth inhibition was -5.65% in test [1]; -2.6% in test [2]; -22.1% in test [3]; 6.2% in test [4]; -22.1% in test [5]; -14.1% in test [6].
Take `Cc1c[nH]c2c1C13CC1CN(C(=O)c1cc4cc(NC(=O)c5cc6ccccc6o5)ccc4[nH]1)C3=CC2=O` (stereo unspecified): the growth inhibition was 84.9% (active) in test [1]; 91.4% (active) in test [2]; 90.3% (active) in test [3]; 88.2% (active) in test [4]; 90.2% (active) in test [5]; 89% (active) in test [6].
As to `O=C(Oc1cc(Cl)c(S(=O)(=O)F)cc1Cl)c1ccc([N+](=O)[O-])cc1`, the growth inhibition in test [1] was 78.2% (active); in test [2], 86% (active); in test [3] it was 90.2% (active); in test [4] it was 64.8%; in test [5], 73.5% (active); in test [6] it was 89.9% (active).
`FC(F)(F)c1ccc(Cl)c(NC2=NCCCS2)c1`: the growth inhibition is -7.85% in test [1]; -0.35% in test [2]; 2.15% in test [3]; 2.05% in test [4]; 0.4% in test [5]; -3.6% in test [6].
In the case of `O=C1NC(=S)NC(=O)C1=Cc1cc2c(cc1[N+](=O)[O-])OCO2`, the growth inhibition in test [1] was 0.45%; in test [2], -4.2%; in test [3] it was 4.4%; in test [4], 15.1%; in test [5] it was 7.95%; in test [6], -7.8%.
Take `C=CCc1cc(OC)c2c(c1OC)OCO2`: the growth inhibition is 6.3% in test [1]; 8.95% in test [2]; -0.7% in test [3]; 2.05% in test [4]; -1.9% in test [5]; 7.05% in test [6].
As to `CCCCCCCCCCNP(=O)(Oc1ccccc1)Oc1ccccc1`, the growth inhibition in test [1] was -21.8%; in test [2] it was 4.05%; in test [3], -16.4%; in test [4], -24.5%; in test [5] it was -4.75%; in test [6], -23.9%.
In the case of `COc1cc(-c2ccc(N)c(OC)c2)ccc1N`, the growth inhibition in test [1] was 26.7%; in test [2], 7.9%; in test [3] it was 20.2%; in test [4], 5.8%; in test [5], -2.45%; in test [6], 30.1%.
On to `COC(=O)C1=CCCN(C)C1`, for which the growth inhibition in test [1] was 0.15%; in test [2] it was -0.6%; in test [3], 10.2%; in test [4], -0.4%; in test [5], 2.15%; in test [6], 3.7%.
Take `CC(=O)CC(C)=O.CC(=O)CC(C)=O.CC(=O)CC(C)=O.CC(=O)CC(C)=O.[Zr]`: the growth inhibition in test [1] is 7.2%; in test [2] it was 28.6%; in test [3] it was 10.4%; in test [4], 29.6%; in test [5] it was 38.6%; in test [6] it was 30.1%.
`CS(=O)(=O)c1ccc([As](=O)(O)O)cc1`: the growth inhibition was 5.7% in test [1]; 0.1% in test [2]; 20.6% in test [3]; -34.1% in test [4]; 5.2% in test [5]; -11.8% in test [6].
Turning to `C[N+](C)(C)CC1CCCC/C1=N\O` (stereo unspecified), the growth inhibition in test [1] was 23.2%; in test [2], 0.3%; in test [3] it was 9.75%; in test [4], 39%; in test [5] it was 8.6%; in test [6] it was 39.3%.
`NC1C(=O)NC(=O)NC1=O`: the growth inhibition in test [1] was 4.2%; in test [2], 11.4%; in test [3], 8.4%; in test [4], 15.1%; in test [5] it was 4.6%; in test [6], 22.8%.
